Holding throughout (details): mRNA level, 48 h; actives raise or lower the signal
Read-out in assay [1]: CYP4A11 (gene 1579)
The assay is described as follows: LTEA_HepaRG_CYP4A11: Life Technologies and Expression Analysis (LTEA) Assay for CYP4A11 using HepaRG (AID 2283486). In short, it runs like this: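 Human hepatic HepaRG cultures receive duplicate 48 h exposures across a concentration-response series topping at 100 uM. Expression changes in CYP4A11 are measured by qRT-PCR relative to DMSO controls.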

Read-out in assay [2]: Cytochrome P450 3A4 (Homo sapiens) (UniProt P08684)
The experiment in a line: LTEA_HepaRG_CYP3A4: Life Technologies and Expression Analysis (LTEA) Assay for CYP3A4 using HepaRG (AID 2283487). In short, it runs like this: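 Differentiated HepaRG cells, plated 48 h, then dosed 48 h in serum-free induction medium with 0.5% DMSO, 8 half-log concentrations up to 100 uM, duplicate. CYP3A4 mRNA by qRT-PCR, normalized to ACTB/GAPDH/POLR2A; bidirectional fit versus DMSO.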

Read-out in assay [3]: DNA damage-inducible transcript 3 (DDIT3), DDIT3 (gene 1649)
The experiment in a line: LTEA_HepaRG_DDIT3: Life Technologies and Expression Analysis (LTEA) Assay for DNA damage-inducible transcript 3 (DDIT3) using HepaRG (AID 2283488). An outline of the steps:
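Differentiated human HepaRG cells in serum-free induction medium were exposed in duplicate for 48 h to 8 concentrations (top 100 uM, half-log steps, 0.5% DMSO). DDIT3 mRNA measured by TaqMan qRT-PCR, normalized to ACTB/GAPDH/POLR2A; bidirectional fit versus DMSO.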

Read-out in assay [4]: Pro-epidermal growth factor (Homo sapiens) (UniProt P01133)
The experiment in a line: LTEA_HepaRG_EGF: Life Technologies and Expression Analysis (LTEA) Assay for Epidermal growth factor (EGF) using HepaRG (AID 2283489). An outline of the steps: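 Concentration-response mRNA assay: HepaRG cells dosed 48 h (max 100 uM, 0.5% DMSO), EGF measured by qRT-PCR and normalized to ACTB/GAPDH/POLR2A.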

Read-out in assay [5]: Early growth response protein 1 (EGR1) transcription factor, EGR1 (gene 1958)
The experiment in a line: LTEA_HepaRG_EGR1: Life Technologies and Expression Analysis (LTEA) Assay for Early growth response protein 1 (EGR1) transcription factor using HepaRG (AID 2283490). In short, it runs like this:
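Read-out is EGR1 mRNA level by qRT-PCR, normalized to three housekeeping genes and analysed for gain or loss of signal against 0.5% DMSO. Source cells: human HepaRG, treated 48 h at up to 100 uM in half-log dilutions.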

Read-out in assay [6]: Ezrin (EZR), EZR (gene 7430)
The experiment in a line: LTEA_HepaRG_EZR: Life Technologies and Expression Analysis (LTEA) Assay for Ezrin (EZR) using HepaRG (AID 2283491). An outline of the steps: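 EZR transcript levels came from Fluidigm qRT-PCR and were normalized to three housekeeping genes after 48 h chemical exposure of HepaRG cells. Dosing used an 8-point half-log series with a 100 uM top concentration in 0.5% DMSO, tested in duplicate; both directions were fitted versus vehicle.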

Read-out in assay [7]: Cytochrome P450 3A7 (Homo sapiens) (UniProt P24462)
The assay is described as follows: LTEA_HepaRG_CYP3A7: Life Technologies and Expression Analysis (LTEA) Assay for CYP3A7 using HepaRG (AID 2283492). An outline of the steps:
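qRT-PCR of CYP3A7 in HepaRG lysates after 48 h treatment; concentration-response (8 points, max 100 uM) analysed bidirectionally relative to 0.5% DMSO controls.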

Read-out in assay [8]: CYP3A5 (gene 1577)
The assay is described as follows: LTEA_HepaRG_CYP3A5: Life Technologies and Expression Analysis (LTEA) Assay for CYP3A5 using HepaRG (AID 2283493). An outline of the steps: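 Differentiated HepaRG cells in serum-free induction medium were dosed 48 h with test chemicals (8-point half-log series, top 100 uM, 0.5% DMSO, duplicate). CYP3A5 mRNA measured by qRT-PCR, normalized to ACTB, GAPDH, POLR2A; bidirectional fit versus DMSO.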

Read-out in assay [9]: Fatty Acid-Binding Protein 1 (FABP1), FABP1 (gene 2168)
The experiment in a line: LTEA_HepaRG_FABP1: Life Technologies and Expression Analysis (LTEA) Assay for Fatty Acid-Binding Protein 1 (FABP1) using HepaRG (AID 2283494). An outline of the steps: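 HepaRG, 48 h post-plating switched to serum-free induction medium, then dosed 48 h (duplicate, 8 pts, ≤100 uM, 0.5% DMSO). RNA → Fluidigm TaqMan qRT-PCR, FABP1 normed to ACTB/GAPDH/POLR2A. Bidirectional curve fit vs DMSO.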

Read-out in assay [10]: Cytochrome P450 4A22 (Homo sapiens) (UniProt Q5TCH4)
The assay is described as follows: LTEA_HepaRG_CYP4A22: Life Technologies and Expression Analysis (LTEA) Assay for Cytochrome P450 4A22 (CYP4A22) using HepaRG (AID 2283495). In short, it runs like this: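 Concentration-response (8 points, max 100 uM, 0.5% DMSO) in human HepaRG liver cells after 48 h exposure. CYP4A22 mRNA by TaqMan qRT-PCR with housekeeping-gene normalization.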

Read-out in assay [11]: Cytochrome P450 7A1 (Homo sapiens) (UniProt P22680)
The experiment in a line: LTEA_HepaRG_CYP7A1: Life Technologies and Expression Analysis (LTEA) Assay for Cytochrome P450 7A1 (CYP7A1) using HepaRG (AID 2283496). An outline of the steps: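 Gene expression endpoint in human HepaRG liver cells treated for 48 h with test chemicals (up to 100 uM, 0.5% DMSO). Values come from bidirectional concentration-response fitting versus DMSO.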

Read-out in assay [12]: Glutathione S-Transferase (GSTA2), GSTA2 (gene 2939)
The assay is described as follows: LTEA_HepaRG_GSTA2: Life Technologies and Expression Analysis (LTEA) Assay for Glutathione S-Transferase (GSTA2) using HepaRG (AID 2283497). An outline of the steps:
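HepaRG, 48 h dosing, 8-pt half-log CRC from 100 uM, 0.5% DMSO vehicle, n=2; RNA → Fluidigm TaqMan qRT-PCR; GSTA2 vs ACTB/GAPDH/POLR2A; gain/loss fit vs DMSO.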

Read-out in assay [13]: Glutamate-cysteine ligase regulatory (GCLM), GCLM (gene 2730)
The assay is described as follows: LTEA_HepaRG_GCLM: Life Technologies and Expression Analysis (LTEA) Assay for Glutamate-cysteine ligase regulatory (GCLM) using HepaRG (AID 2283500). In short, it runs like this: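 Differentiated human HepaRG cells exposed 48 h in serum-free induction medium to 8-point half-log concentrations (top 100 uM, 0.5% DMSO), in duplicate. GCLM mRNA quantified by qRT-PCR, normalized to ACTB, GAPDH, POLR2A; bidirectional fitting versus DMSO.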

Read-out in assay [14]: Heat shock 70 kDa protein 1 (HSPA1A), gene 3303
The experiment in a line: LTEA_HepaRG_HSPA1A: Life Technologies and Expression Analysis (LTEA) Assay for Heat shock 70 kDa protein 1 (HSPA1A) using HepaRG (AID 2283502). An outline of the steps: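 Differentiated human HepaRG cells in serum-free induction medium were exposed in duplicate for 48 h to eight concentrations (top 100 uM, half-log steps, 0.5% DMSO). HSPA1A mRNA was quantified by qRT-PCR, normalized to ACTB, GAPDH and POLR2A, and fitted bidirectionally against DMSO.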

Read-out in assay [15]: Hypoxia-inducible factor 1-alpha (Homo sapiens) (UniProt Q16665)
The assay is described as follows: LTEA_HepaRG_HIF1A: Life Technologies and Expression Analysis (LTEA) Assay for Hypoxia-inducible factor 1 (HIF1A) Trancription factor using HepaRG (AID 2283503).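 Further: HIF1A transcript by TaqMan qRT-PCR normalized to ACTB GAPDH and POLR2A.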 In short, it runs like this: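 HepaRG, 48 h exposure, 8-pt half-log series from 100 uM, 0.5% DMSO vehicle, duplicates. Readout: HIF1A transcript by qRT-PCR (Fluidigm array), housekeeping-normalised. Bidirectional curve fit vs DMSO baseline.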

Read-out in assay [16]: 3-Hydroxy-3-Methylglutaryl-CoA Synthase 2 (HMGCS2), HMGCS2 (gene 3158)
The experiment in a line: LTEA_HepaRG_HMGCS2: Life Technologies and Expression Analysis (LTEA) Assay for 3-Hydroxy-3-Methylglutaryl-CoA Synthase 2 (HMGCS2) using HepaRG (AID 2283504). In short, it runs like this:
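This steatosis marker was read as HMGCS2 mRNA change in HepaRG cells treated 48 h with up to 100 uM chemical. Normalisation used housekeeping genes; activity in either direction was fitted relative to 0.5% DMSO vehicle.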

Read-out in assay [17]: HGF (gene 3082)
The experiment in a line: LTEA_HepaRG_HGF: Life Technologies and Expression Analysis (LTEA) Assay for Hepatocyte Growth Facto (HGF) using HepaRG (AID 2283505). In short, it runs like this:
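Using HepaRG monolayers kept in 0.5% DMSO, chemicals were tested in duplicate over eight half-log concentrations from 100 uM for 48 h. Endpoint: HGF mRNA change relative to DMSO, normalized to ACTB/GAPDH/POLR2A.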

Read-out in assay [18]: Glutathione S-transferase M3 (GSTM3), GSTM3 (gene 2947)
The experiment in a line: LTEA_HepaRG_GSTM3: Life Technologies and Expression Analysis (LTEA) Assay for Glutathione S-transferase M3 (GSTM3) using HepaRG (AID 2283501). An outline of the steps:
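Expression of GSTM3 is determined by qRT-PCR in human liver HepaRG cells treated 48 h with an 8-point half-log range from 100 uM in 0.5% DMSO.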

Read-out in assay [19]: Glutamate-cysteine ligase catalytic (GCLC), GCLC (gene 2729)
The assay is described as follows: LTEA_HepaRG_GCLC: Life Technologies and Expression Analysis (LTEA) Assay for Glutamate-cysteine ligase catalytic (GCLC) using HepaRG (AID 2283498). An outline of the steps:
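Read-out is GCLC transcript level by Fluidigm-based TaqMan qRT-PCR, normalized to three housekeeping genes and fitted in both directions relative to 0.5% DMSO. Human HepaRG cells received chemicals for 48 h, up to 100 uM.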

The source made the active and inactive calls. How the source made its calls: active means hit-call score of the fitted dose curve at least 0.9, where 1 is the maximum; inactive means score below 0.9.

Sequence of Cytochrome P450 3A7 (Homo sapiens) (P24462 whole entry, looked up): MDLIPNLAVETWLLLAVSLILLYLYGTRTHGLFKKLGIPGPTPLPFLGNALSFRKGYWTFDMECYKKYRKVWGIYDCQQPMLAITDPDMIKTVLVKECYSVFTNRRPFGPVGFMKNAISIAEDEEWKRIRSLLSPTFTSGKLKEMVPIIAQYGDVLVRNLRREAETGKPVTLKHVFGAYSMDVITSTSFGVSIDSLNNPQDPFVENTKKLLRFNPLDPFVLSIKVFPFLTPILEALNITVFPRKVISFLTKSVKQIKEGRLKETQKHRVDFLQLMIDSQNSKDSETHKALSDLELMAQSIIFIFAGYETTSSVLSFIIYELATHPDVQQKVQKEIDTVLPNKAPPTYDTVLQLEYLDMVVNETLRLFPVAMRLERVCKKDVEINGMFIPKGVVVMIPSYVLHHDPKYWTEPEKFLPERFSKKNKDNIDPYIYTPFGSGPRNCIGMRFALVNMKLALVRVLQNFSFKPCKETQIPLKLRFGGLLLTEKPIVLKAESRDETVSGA
Sequence of Cytochrome P450 3A4 (Homo sapiens) (P08684 whole entry, looked up): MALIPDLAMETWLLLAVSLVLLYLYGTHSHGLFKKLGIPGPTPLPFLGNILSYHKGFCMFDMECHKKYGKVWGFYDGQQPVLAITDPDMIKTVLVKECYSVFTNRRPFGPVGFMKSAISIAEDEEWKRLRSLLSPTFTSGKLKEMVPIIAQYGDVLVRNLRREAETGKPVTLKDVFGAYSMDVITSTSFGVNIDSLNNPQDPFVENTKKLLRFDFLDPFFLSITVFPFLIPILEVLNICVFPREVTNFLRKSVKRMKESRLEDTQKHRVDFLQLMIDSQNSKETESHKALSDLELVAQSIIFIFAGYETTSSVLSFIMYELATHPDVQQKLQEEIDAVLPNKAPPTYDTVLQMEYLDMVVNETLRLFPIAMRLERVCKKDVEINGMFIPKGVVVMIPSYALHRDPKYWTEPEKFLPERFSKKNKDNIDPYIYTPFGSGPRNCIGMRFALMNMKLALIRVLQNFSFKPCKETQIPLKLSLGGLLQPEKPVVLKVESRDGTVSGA
Sequence of Hypoxia-inducible factor 1-alpha (Homo sapiens) (Q16665 whole entry, looked up): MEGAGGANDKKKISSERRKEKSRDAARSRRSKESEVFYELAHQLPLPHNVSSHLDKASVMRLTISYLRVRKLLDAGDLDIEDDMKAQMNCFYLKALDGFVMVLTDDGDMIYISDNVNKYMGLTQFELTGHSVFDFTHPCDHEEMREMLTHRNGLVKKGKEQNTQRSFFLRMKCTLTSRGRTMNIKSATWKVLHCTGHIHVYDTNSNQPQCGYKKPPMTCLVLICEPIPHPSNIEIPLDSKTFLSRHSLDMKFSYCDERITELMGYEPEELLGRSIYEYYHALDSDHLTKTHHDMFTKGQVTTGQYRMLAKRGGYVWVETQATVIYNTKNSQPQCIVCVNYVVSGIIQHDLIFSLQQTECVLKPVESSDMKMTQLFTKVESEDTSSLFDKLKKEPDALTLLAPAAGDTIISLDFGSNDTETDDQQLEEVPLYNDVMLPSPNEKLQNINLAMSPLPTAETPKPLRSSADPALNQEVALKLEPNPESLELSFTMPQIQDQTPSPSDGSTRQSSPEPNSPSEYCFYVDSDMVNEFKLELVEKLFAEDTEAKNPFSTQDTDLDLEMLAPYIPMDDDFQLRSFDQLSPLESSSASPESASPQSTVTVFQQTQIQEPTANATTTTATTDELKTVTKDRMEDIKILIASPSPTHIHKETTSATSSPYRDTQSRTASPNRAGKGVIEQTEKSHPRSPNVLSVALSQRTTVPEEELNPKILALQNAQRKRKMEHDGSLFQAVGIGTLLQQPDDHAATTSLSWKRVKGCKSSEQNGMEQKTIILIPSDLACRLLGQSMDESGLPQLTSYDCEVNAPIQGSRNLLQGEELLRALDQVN

A word on the AC50: it is the concentration giving half of the maximal activity seen. With `Oc1c(Cl)c(Cl)c(Cl)c(Cl)c1Cl`, the AC50 in [1] is 4.37 µM (active); in assay [2], 4.73 µM (active); in assay [3], 11.7 µM (active); in assay [4] it was 25.5 µM (active); in assay [5], 8.53 µM (active); in [6], 1.58 µM (active). In addition, the AC50 was 4.85 µM (active) in assay [7]; 10.6 µM (active) in assay [8]; 2.35 µM (active) in assay [9]; 3.87 µM (active) in [10]; 3.88 µM (active) in assay [11]; 3.87 µM (active) in [12]. The AC50 was 2.1 µM (active) in assay [13], 6.34 µM (active) in [14], 5.16 µM (active) in [15] and 4.84 µM (active) in assay [16]. In addition, the compound was classed as inactive in assay [17].

With `ClC1=C(Cl)[C@]2(Cl)[C@@H]3[C@@H](Cl)[C@H]4O[C@H]4[C@@H]3C1(Cl)C2(Cl)Cl`, the AC50 is 31.1 µM (active) in assay [1]; 1.35 µM (active) in assay [2]; 1.77 µM (active) in assay [7]; 50 µM (active) in [9]; 24.9 µM (active) in assay [10]; 13.3 µM (active) in [11]. In addition, the values for the AC50 in assay [12] and in assay [16] were 82.5 µM (active) and 18.4 µM (active), respectively. Besides, the outcome in assay [3], in assay [4], in assay [5], in assay [6], in assay [8] and in assay [13] was inactive. The result in assay [18], in [14], in assay [15] and in [17] was inactive.

In the case of `Clc1ccc(C(c2ccccc2Cl)C(Cl)(Cl)Cl)cc1` (configuration not stated), the AC50 in [1] is 40.7 µM (active); in [2], 2.46 µM (active); in [3], 74.6 µM (active); in [5] it was 11.9 µM (active); in assay [7], 0.41 µM (active); in [9], 33.9 µM (active). For the same compound, the AC50 in [11] is 15.3 µM (active); in [14] it was 12 µM (active); in [16], 50 µM (active). The result in assay [4], in [6], in assay [8], in assay [12], in assay [19] and in [13] was inactive. The compound was called inactive in assay [15] and in assay [17].
